mHTT-CaM PPI inh – mutant huntingtin-calmodulin interaction inhibitors – biochemical, AlphaScreen, primary screen; P42858; AlphaScreen His-mHTT/GST-CaM binding, luminescence; inhibition, % at 15 µM; 190,000 tested, 3.6% active; AID 1671202, 2021;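 note: 0% = both proteins with DMSO and 100% = one protein alone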
Target sequence (P42858 whole entry, looked up, stated change not applied): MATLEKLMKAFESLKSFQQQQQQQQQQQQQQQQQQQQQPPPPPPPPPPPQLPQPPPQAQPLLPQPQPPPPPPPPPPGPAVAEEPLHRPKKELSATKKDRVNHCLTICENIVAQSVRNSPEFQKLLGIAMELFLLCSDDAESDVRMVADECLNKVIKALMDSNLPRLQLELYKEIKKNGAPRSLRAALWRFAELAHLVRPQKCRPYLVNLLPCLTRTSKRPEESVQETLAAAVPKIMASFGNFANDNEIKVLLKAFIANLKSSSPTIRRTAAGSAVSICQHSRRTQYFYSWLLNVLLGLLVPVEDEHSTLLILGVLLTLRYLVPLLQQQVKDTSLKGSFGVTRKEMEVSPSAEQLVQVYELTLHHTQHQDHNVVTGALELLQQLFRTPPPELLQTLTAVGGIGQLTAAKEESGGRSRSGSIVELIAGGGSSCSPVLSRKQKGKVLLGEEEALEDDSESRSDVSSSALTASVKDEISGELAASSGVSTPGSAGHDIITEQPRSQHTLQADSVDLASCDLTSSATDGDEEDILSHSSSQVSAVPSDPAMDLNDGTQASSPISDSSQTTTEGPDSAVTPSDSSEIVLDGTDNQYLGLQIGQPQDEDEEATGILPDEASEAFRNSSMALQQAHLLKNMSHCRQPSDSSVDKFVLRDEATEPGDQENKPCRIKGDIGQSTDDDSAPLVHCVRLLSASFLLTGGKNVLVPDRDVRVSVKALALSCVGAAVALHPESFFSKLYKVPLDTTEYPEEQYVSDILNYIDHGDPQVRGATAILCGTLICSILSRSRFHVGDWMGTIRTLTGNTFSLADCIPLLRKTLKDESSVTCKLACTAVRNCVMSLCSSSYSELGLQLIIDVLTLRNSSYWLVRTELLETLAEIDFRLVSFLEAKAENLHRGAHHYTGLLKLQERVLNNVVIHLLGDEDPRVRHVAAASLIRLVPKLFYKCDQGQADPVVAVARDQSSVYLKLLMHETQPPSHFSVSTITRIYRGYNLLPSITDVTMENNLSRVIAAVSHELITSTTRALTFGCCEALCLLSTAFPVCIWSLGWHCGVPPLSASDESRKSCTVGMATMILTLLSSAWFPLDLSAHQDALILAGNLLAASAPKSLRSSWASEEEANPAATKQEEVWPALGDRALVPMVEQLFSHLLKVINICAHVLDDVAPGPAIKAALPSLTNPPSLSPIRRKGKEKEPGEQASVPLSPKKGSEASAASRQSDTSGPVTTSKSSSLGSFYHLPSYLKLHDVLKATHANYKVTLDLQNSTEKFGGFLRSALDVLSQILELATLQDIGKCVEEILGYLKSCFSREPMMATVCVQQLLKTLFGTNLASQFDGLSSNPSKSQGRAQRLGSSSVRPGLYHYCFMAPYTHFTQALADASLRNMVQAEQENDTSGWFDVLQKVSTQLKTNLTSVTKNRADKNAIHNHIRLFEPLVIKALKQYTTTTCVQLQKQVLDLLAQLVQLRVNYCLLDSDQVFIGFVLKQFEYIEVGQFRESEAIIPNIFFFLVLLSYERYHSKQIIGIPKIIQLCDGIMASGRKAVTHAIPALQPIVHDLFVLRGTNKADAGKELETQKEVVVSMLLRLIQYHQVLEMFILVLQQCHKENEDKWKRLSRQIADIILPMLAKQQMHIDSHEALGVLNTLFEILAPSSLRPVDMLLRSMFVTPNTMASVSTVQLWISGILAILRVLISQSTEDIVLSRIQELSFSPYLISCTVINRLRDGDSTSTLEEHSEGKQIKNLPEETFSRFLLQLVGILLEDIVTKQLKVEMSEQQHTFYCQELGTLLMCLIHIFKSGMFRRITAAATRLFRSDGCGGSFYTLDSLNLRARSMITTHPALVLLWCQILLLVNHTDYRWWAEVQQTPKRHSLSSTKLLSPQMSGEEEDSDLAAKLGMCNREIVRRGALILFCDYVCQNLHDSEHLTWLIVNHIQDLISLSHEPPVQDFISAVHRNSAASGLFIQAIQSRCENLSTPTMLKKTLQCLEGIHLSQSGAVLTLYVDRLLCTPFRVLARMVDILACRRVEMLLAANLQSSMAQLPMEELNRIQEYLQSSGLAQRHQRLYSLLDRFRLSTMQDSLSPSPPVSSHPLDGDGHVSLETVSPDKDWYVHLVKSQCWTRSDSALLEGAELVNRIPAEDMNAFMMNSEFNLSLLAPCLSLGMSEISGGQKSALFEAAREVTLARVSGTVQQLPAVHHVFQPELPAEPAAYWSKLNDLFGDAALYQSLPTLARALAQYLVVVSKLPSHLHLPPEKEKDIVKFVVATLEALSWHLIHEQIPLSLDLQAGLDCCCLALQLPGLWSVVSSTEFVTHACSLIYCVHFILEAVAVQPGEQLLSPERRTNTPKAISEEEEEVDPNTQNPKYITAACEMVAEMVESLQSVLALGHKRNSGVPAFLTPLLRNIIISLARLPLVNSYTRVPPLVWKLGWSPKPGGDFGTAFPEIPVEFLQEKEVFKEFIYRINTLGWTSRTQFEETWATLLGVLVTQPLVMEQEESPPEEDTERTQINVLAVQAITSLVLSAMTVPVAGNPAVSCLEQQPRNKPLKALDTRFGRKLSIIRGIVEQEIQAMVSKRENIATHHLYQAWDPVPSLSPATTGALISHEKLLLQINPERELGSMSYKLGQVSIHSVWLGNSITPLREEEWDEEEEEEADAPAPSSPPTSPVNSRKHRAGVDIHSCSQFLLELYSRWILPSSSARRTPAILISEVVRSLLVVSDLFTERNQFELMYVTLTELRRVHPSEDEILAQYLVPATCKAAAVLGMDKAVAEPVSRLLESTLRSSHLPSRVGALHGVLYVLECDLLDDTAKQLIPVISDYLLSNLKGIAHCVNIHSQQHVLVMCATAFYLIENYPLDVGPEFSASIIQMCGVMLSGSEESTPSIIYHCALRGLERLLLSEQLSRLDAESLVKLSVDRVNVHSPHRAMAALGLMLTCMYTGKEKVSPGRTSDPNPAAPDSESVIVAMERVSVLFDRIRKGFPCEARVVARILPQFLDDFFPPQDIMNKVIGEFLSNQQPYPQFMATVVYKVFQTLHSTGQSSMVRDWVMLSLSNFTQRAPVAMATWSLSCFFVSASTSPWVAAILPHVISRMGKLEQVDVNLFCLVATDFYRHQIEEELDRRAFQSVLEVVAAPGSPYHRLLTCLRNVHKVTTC
Pf apPOL block – Pf-apPOL inhibitors, biochemical, fluorescence; Plasmodium falciparum apicoplast DNA polymerase (apPOL); Recombinant Pf-apPOL, molecular beacon fluorescence, 1.5 h; inhibition, % at 10 µM; 210,000 tested, 0.25% active; AID 1794808, 2022
* marks the source's active call; other numbers are inactive results; nt = no result shown. Shown are actives, neighbours in structure and some others; about 3.6% of the full set was active somewhere. Cut-off read from the data, not from the text of the source: active = inhibition above about 50%; inactive = the rest.

SMILES | mHTT-CaM PPI inh | Pf apPOL block
O=C(Nc1cccc(Cl)c1)O[C@H]1CCC12CCC(c1ccccc1)CC2 (some centres not stated) | -62.8 | 0.4
Cc1ccc(C2=NC3(CCN(Cc4ccc(F)cc4)CC3)NC2=O)cc1 | 0.7 | 3.2
CCOC(=O)Oc1ccc2c(=O)c(-c3ccc(OC)cc3)c(C)oc2c1 | 6.0 | 0.7
COc1ccccc1CN1COc2ccc3c(c2C1)OC(=Cc1ccco1)C3=O | 18.4 | -19.8
CC(=O)C(N=Nc1ccc2c(c1)OCO2)=C(C)O | nt | -5.0
COc1cc(/C=C2\NC(=O)NC2=O)ccc1OCc1ccccc1F | -2.0 | -1.8
O=C(Cc1ccc(F)cc1)N1CCCC(c2ccnc(Nc3ccccc3)n2)C1 (configuration not stated) | 96.2* | -5.2
Cc1ccc(C(=O)N2CCC(CCNS(=O)(=O)c3c(C)cc(C)cc3C)CC2)cc1 | 44.8 | 2.2
CCCC1(CO)CCCN1C(=O)c1ccc2cc[nH]c2c1 (configuration not stated) | 55.4* | 24.6
O=C(c1ccc(F)cc1)N1CCC(CCNS(=O)(=O)c2cccc3cccnc23)CC1 | 44.6 | -4.3
CC1(C)C2CCC1(C)C(OCC(O)CN1CCN(c3ccccc3F)CC1)C2 (configuration not stated) | 46.8 | -3.0
CC(C)(C)c1ccc(/C=C2\C(=O)Nc3ccc(Cl)cc32)cc1 | 60.0* | -21.6
COc1ccc(OC)c(Nc2ncc3c(n2)CCN(Cc2cccc(C)c2)C3)c1 | 64.1* | -3.4
Cc1ccc(Oc2nccnc2N2CCCC(C(=O)NCc3ccccc3C)C2)cc1 (configuration not stated) | -4.5 | -3.4
Cc1ccc(C2=NC3(CCN(CC(=O)NCc4ccc(Cl)cc4)CC3)NC2=O)cc1 | 41.9 | 2.0
CC(C)Cc1nnc(NS(=O)(=O)Cc2ccccc2)s1 | 0.2 | -1.2
CN(Cc1ccccc1)S(=O)(=O)c1ccc(C(=O)Nc2nnc(C3CC3)o2)cc1 | 36.0 | -22.0
COc1ccccc1CC(=O)NCC1COc2ccccc2O1 (configuration not stated) | 2.1 | 0.1
CCOc1ccccc1NC(=O)c1c(NCc2ccccn2)sc2c1CCCC2 | 30.0 | -26.7
COc1cccc(NC(=O)N2CC(C)Oc3ccc(C)cc32)c1 (configuration not stated) | 4.1 | -10.8
COc1ccc(Nc2nc(C(=O)Nc3ccc4c(c3)OCCO4)cs2)c(OC)c1 | 53.3* | 4.2
COc1ccc(C)cc1NC(=O)CC1COc2ccccc2NC1=O (configuration not stated) | 0.0 | -1.0
CCn1cc2c3c(cccc31)CN(C(=O)CCc1ccc(OC)cc1)CC2 | 58.5* | -4.2
CCN(CC)C(=O)COc1ccc(-c2nnc(NCc3ccccc3)c3ccccc23)cc1 | 99.0* | -76.9
CC1CCCC2(C1)C(C#N)=C(SCC(=O)Nc1ccc(Br)cc1)NC(=O)C2C#N (configuration not stated) | 73.0* | -1.8
SMILES | mHTT-CaM PPI inh | Pf apPOL block
O=C(Nc1cc(C(F)(F)F)ccc1N1CCOCC1)c1cccnc1 | 3.0 | -5.2
COc1ccc(C2=NC3(CCCCC3)NC(c3ccccc3O)C2)cc1 (configuration not stated) | 59.0* | -4.3
CCN(CC)CCNC(=O)C(C)C1CCN(S(=O)(=O)c2cccs2)CC1 (configuration not stated) | -11.1 | -2.3
Cc1ccc(C)c(N2CCN(C(=O)c3c(C)sc4ccn(C)c(=O)c34)CC2)c1 | 91.5* | 0.3
CCCC(=O)NC1CCN(c2cc(C)cc(C)c2)C1=O (configuration not stated) | -11.8 | 0.2
COc1ccc(Br)cc1C=Nc1c(-c2ccco2)nc2ccccn12 | 46.0 | 4.7
O=C1OC(c2ccc(Cl)cc2)=C/C1=C\c1ccco1 | 20.0 | -4.3
COc1cccc(/C=C2/SC(=Nc3ccccc3Cl)NC2=O)c1 | 52.0* | -55.0
O=C(Nc1ccccc1-c1nc2ccccc2s1)c1cc(=O)c2ccccc2o1 | 3.0 | -1.0
Cc1ccc(CN2CCc3c(cc(C(=O)NCc4ccco4)n3C)C2)cc1 | 62.3* | 0.6
C=C(C)COc1ccc2c(=O)c(Oc3ccccc3OC)coc2c1 | -1.7 | -5.0
COc1ccc(C=C2Oc3c(ccc4c3CN(Cc3ccco3)CO4)C2=O)c(OC)c1 | 67.7* | -16.8
O=C1/C(=C/C2CCCO2)CC/C1=C\C1CCCO1 (configuration not stated) | 67.8* | nt
